In all, about 330,000 compounds went through this assay and fewer than 10 were called active. Calls follow the shape of the dose curve; as a rule, active = well fitted activation curve with a large enough effect; inconclusive = small, poorly fitted or top-dose-only effect, or another doubt; inactive = no such curve, though single readings can be large or run the other way. Only a sample is shown. Square brackets hold non-standard residues; d marks the D form. Peptide text beside a SMILES is read from it. ξ: configuration not given here. Ac5c = NC1(C(=O)O)CCCC1; ξS = NC(CO)C(=O)O
Assay: Activators of T cell receptors: qHTS campaign; also: % of control where 0% means no effect
Settings: primary human leukocytes, anti-CD3, IL-2 HTRF, 48 h; series mostly up to 9.22 µM; activation of IL-2 secretion: at the top concentration
Excerpt: Normally activation of naive T cells requires two signals. 1. A signal through the T cell receptor (TCR) which provides antigen specificity to the response. 2. Signals through co-stimulatory molecules, which are necessary for proliferation, survival and cytokine production. In the absence of co-stimulatory signals T cells are not effectively activated, and may even be rendered anergic or unresponsive to subsequent signaling. This lack of costimulation has been shown in multiple model systems to be a major factor in the limited strength and effectiveness of anti-tumor T cell responses. The goal of this project is to identify small molecule compounds that will stimulate T cell activation in the presence of TCR signaling but in the absence of co-stimulatory signals, thereby allowing activation of naive T cells in the absence of co-stimulation. Identification of such compounds would have clear experimental and clinical applications in instances where desirable antigen-specific immune responses are not generated due to a lack of co-stimulation, for example in the generation of anti-tumor responses. In collaboration between the National Cancer Institute and NIH Chemical Genomics Center, a high-throughput amenable screen was developed to discover small molecules that co-stimulate and activate human T cell receptors. The screen will be carried out using a novel homogeneous time resolved fluorescence energy transfer (HTRF) assay to measure production of the cytokine IL-2 by activated T cells and will be tested against the NIH Molecular Libraries Small Molecule Repository (MLSMR). NIH Chemical Genomics Center [NCGC] NIH Molecular Libraries Probe Centers Network [MLPCN] MLPCN Grant: MH090820-01 Assay Submitter (PI): Richard Hodes, National Cancer Institute, NIH
Primary human leukocytes are incubated with a-CD3 beads and compounds for 48 hr. The amount of secreted IL-2 is then assayed with a HTRF IL-2 kit. The presence of IL-2 cytokine captures the detection reagents and brings the a-IL-2-K and a-IL-2-d2 into close proximity. Upon excitation with 320nm light, the europium cryptate is capable of transferring energy to acceptor molecules within close proximity, resulting in acceptor molecule emission at 665nm.

Activation of IL-2 secretion, inactive:
COc1ccc(S(=O)(=O)N2C[C@H]3CON(C)[C@H]3C[C@H]2c2cccc(Br)c2)cc1 0.192%
CC(C)c1cc(N=O)cc(C(C)C)c1O 0.896%
COC(=O)CC(CC(=O)OC)n1cccc1 5.57%
CCOc1ccc(/C=C(/C#N)c2nnc(N3CCOCC3)n2-c2ccccc2)cc1OC 14.1%
O=C(Cc1ccc(NC(=O)C2CCCN(C(=O)C3CCCCC3)C2)cc1)Nc1cccc(C(=O)N2CCCCC2)c1 (configuration not stated) -6.51%
Cc1[nH]c(N)nc(=S)c1CCCNc1ccccc1 -4.36%
CC(=NNC(=O)c1ccncc1)c1ccc(Cl)c(Cl)c1 0.449%
O=C(CCCCCCCC(=O)N1CCCCC1)N1CCCCC1 1.97%
NC(=O)C1(N2CCCC2)CCN(Cc2ccccc2)CC1 -0.103%
CCOc1cc(C(=O)N(Cc2ccccc2)c2ccc(C)cc2)ccc1OCC(=O)N1CCOCC1 -0.923%
CN(C(=O)c1ccc(NC(=O)Cc2cccc(NC(=O)C3CCN(C(=O)c4ccccc4)CC3)c2)cc1)C1CC1 0.0664%
COCC(=O)N(C)[C@H]1C[C@H]2c3cc(Oc4ccccc4C)ccc3CCN2C(=O)[C@H]1[C@H](C)O 8.09%
CCN(CC)S(=O)(=O)c1cccc(NC(=O)c2ccc(S(=O)(=O)N3CCCC3)cc2)c1 -28.5%
CCOC(=O)CCC(NC(=O)c1ccc(CNc2nc3cc(C(F)(F)F)ccc3nc2C(=O)OCC)cc1)C(=O)OCC (configuration not stated) -0.383%
N#CC1(Nc2ccc(-c3ccc(Cl)cc3)cc2)CCCC1 -4.8%
O=C(O)C(c1cccs1)C1(O)CCCCC1 (configuration not stated) 3.18%
COc1ccccc1NC(=O)N(O)C1(C#N)CCCCC1 -5.54%
CC(C)Cc1nnc(N)s1 -2.99%
Cn1c(N)cc(=O)n(C)c1=S 1.37%
CN1C(c2ccc(F)cc2)=CS/C1=C(/C#N)c1nnc2n1-c1ccccc1SC2 4.24%
COc1ccc2c(c1)c(=Cc1ccc(N(C)C)cc1)c1cc(-c3ccccc3)[n+](C)n12 -1.83%
O=C(Nc1cccc(Br)c1)C1CC(=O)N(C2CCCC2)C1 (configuration not stated) 7.06%
Cc1cc(OCCCC(=O)Nc2cc(S(=O)(=O)N3CCOCC3)ccc2N2CCOCC2)ccc1Cl -1.39%
Cc1cc(NC(=O)C(C)SCC(=O)Nc2cccc(S(=O)(=O)N3CCCCCC3)c2)no1 (configuration not stated) 0.672%
Oc1ccc(-c2nc3ccccc3nc2-c2ccc(O)cc2O)c(O)c1 -0.514%
CSCCC(NS(=O)(=O)c1ccc(C)cc1)C(=O)N(C)CC(=O)Nc1ccccc1Br (configuration not stated) -0.958%
CCCCN1CC(COc2ccccc2)Oc2cccc(F)c2S1(=O)=O (configuration not stated) 4.26%
CC(C)=CCc1ccc(O)c(=O)cc1C(C)C 12.1%
CC1(C)C(=O)CCC2(C)C1=CCC1C2C(=O)CC2(C)C1CCC2(O)C(=O)CO (configuration not stated) 0.234%
COC1=CC(=O)OC(C)(c2ccccc2)C1 (configuration not stated) -3.37%
O=C(NCC1CCCCC1)NCC1CCCCC1 -9.34%
Cc1ccc(NC(=O)C(C)OC(=O)C2CC3CCCC(C2)C3=O)cc1S(=O)(=O)N1CCOCC1 (configuration not stated) 6.86%
COc1ccc(CNC(=O)COC(=O)C2=Cc3ccccc3OC2)cc1 0.823%
COC1C(CO)OC(n2cnc3c(=S)nc(N)[nH]c32)C1O (configuration not stated) -2.7%
O=C(c1cccc(S(=O)(=O)N2CCCCCC2)c1)N1CCN(Cc2ccccc2)CC1 4.29%
O=C1NC(c2ccccc2)Cc2ccncc21 (configuration not stated) 1.23%
CN1CCOC1c1ccc(C2OCCN2C)cc1 (configuration not stated) 4%
CC1CCCN(C(=O)Cn2c(=O)oc3cc(S(=O)(=O)N4CCCCC4C)ccc32)C1 (configuration not stated) 1.25%
O=C(Cc1ccc(NC(=O)C2CCCN(C(=O)CCc3ccccc3)C2)cc1)Nc1ccc(C(=O)N2CCOCC2)cc1 (configuration not stated) 6.18%
CCOc1ccc(S(=O)(=O)N2CCN(C(=O)c3oc4ccccc4c3C)CC2)cc1 -1.99%
CN(C(=O)c1cccc(NC(=O)Cc2ccc(NC(=O)C3CCN(C(=O)C4CCCCC4)CC3)cc2)c1)C1CCC1 -2.83%
COc1cc2c(cc1OC)C1C(=O)c3cc(OS(C)(=O)=O)c(OC)cc3C1N(C)C2=O (configuration not stated) 18%
Nc1cc(=O)n(Cc2ccccc2)c(=O)n1Cc1ccccc1 1.08%
c1ccc(CNc2ncnc3[nH]ncc23)cc1 -0.266%
C[n+]1cccc(C(=O)O)c1 -1.15%
O=S(=O)(Cc1ccc(Cl)cc1Cl)c1ccc(Cl)cc1 -0.548%
CCOC(=O)[C@H]1[C@H]2COc3ccc(Br)cc3[C@@H]2N2C(=O)CN(C)C(=O)[C@@]12C -0.578%
O=[N+]([O-])c1cccc(C=NN=Cc2ccccc2O)c1 3.44%
O=C(Nc1ccc2ccccc2c1[N+](=O)[O-])c1ccccc1 2.49%
COc1ccc(NS(=O)(=O)c2ccc(N3CCOCC3)c(NC(=O)/C=C/C(=O)O)c2)cc1 -0.522%
Cc1nc2ccc(N)nc2nc1C 1.17%
CCOC(=O)C(CO)NC(=O)C1(NC(C)=O)CCCC1 (configuration not stated) (Ac-[Ac5c]-[ξS]-OEt) -9.89%
COc1ccc(N=C2C=CC(=O)O2)cc1 2.72%
C/C(=N\Nc1ccc(Cl)nn1)c1ccccc1O -4.92%
O=C(NNC(=O)c1ccc2ccccc2c1)c1ccc(Cl)cc1 3.64%
COC(=O)Cc1nc2c(N)nc(N)nc2[nH]c1=O 2.41%
CC(C)OC(=O)c1ccc(NCc2cc(O)ccc2O)cc1Cl -2.79%
Cc1cc([N+](=O)[O-])c(=O)[nH]c1C -6.49%
O=C(O)c1ccc(NN=CC2=C(N3CCOCC3)/C(=C/c3ccccc3)CC2)cc1 -1.53%
CCN1C[C@@H]2[C@@H]3C(=O)N(C)C(=O)[C@@H]3[C@](C)(C1=O)N2C(=O)c1ccccc1 1.71%
COc1ccc(Br)cc1/C=N/Nc1ccc(S(=O)(=O)Nc2ccccc2C(=O)O)cc1[N+](=O)[O-] -1.12%
O=C(Nc1c[nH]c(=O)[nH]c1=O)OCc1ccccc1 -1.09%
O=C(Nc1ccn(CCCNCc2ccc3[nH]ccc3c2)c(=O)n1)OCc1ccccc1 3.57%
CCCCNCCS(=O)(=O)NCc1ccccc1 -4.58%
COc1ccc2nc(N3C(=O)C(O)=C(C(=O)c4ccco4)C3c3ccco3)sc2c1 (configuration not stated) 1.73%
COc1ccc(C(CNC(=O)c2cccc(S(=O)(=O)Nc3ccc(Br)cc3)c2)N(C)C)cc1 (configuration not stated) -9.63%
CCCCC(=O)NC(c1ccc(OC)c(OC)c1)c1ccc2cccnc2c1O (configuration not stated) 3.02%
O=c1[nH]c(=S)[nH]c(O)c1/C=C1\C=Nc2ccccc21 -2.5%
O=C(O)C1C2C=CC(O2)C1C(=O)Nc1ccccn1 (configuration not stated) -9.44%
O=C(NCc1ccccc1)c1cccc(NC(=O)C2CCCCC2)c1 2.41%
O=C(NCCc1ccccc1)c1cccc(NC(=O)c2ccccc2)c1 1.8%
CCOc1ccc(CCNC(=O)COC(=O)C2CCN(S(=O)(=O)c3ccccc3)CC2)cc1OCC 3.13%
COc1ccc(-c2ccc3c(c2)[C@@H]2C[C@H](N(C)S(=O)(=O)c4ccccc4)[C@H]([C@H](C)O)C(=O)N2CC3)cc1 -1.04%
Oc1c(CN2CCOCC2)ccc(CN2CCOCC2)c1O -4.54%
COc1ccc(C2NCCCC2c2ccccc2)cc1 (configuration not stated) -1.89%
O=C(NN=Cc1ccccc1)c1ccccc1 0.412%
CCC1(C)COC(c2ccc(OC)c(OC)c2)OC1 (configuration not stated) 1.82%
Cc1ccccc1N1CCN(C(=O)c2cccnc2)CC1 5.77%
CSCCC(NC(=O)COc1ccccc1)C(=O)N1CCN(c2cccc(C(F)(F)F)c2)CC1 (configuration not stated) -6.34%
O=S1(=O)CCOC[C@H](Cc2ccccc2)N1Cc1ccccc1Br -2.37%
CC(Nc1ccc([N+](=O)[O-])cc1[N+](=O)[O-])c1ccccc1 (configuration not stated) 3.61%
NN=C(NN=Cc1ccccc1)c1ccccc1 8.09%
Cn1c(=S)sc2ccc3ccccc3c21 -8.56%
Nc1ncnc2c1cnn2C1CC(O)C(CO)O1 (configuration not stated) 5.52%
COc1ccc(CS(=O)/C(Cl)=C(/Cl)C(=O)Nc2ccc(OC)nc2)cc1 (configuration not stated) 3.3%
N=C1c2ccccc2-c2ccccc21 3.58%
C/C(=N\Nc1ccccc1)c1cccs1 -2.99%
CCCCCCCCNS(=O)(=O)CCNC1CCCCC1 -0.0999%
O=S1(=O)CSCS(=O)(=O)C1 -5.1%
Cc1ccc(SCC(=O)N2CCN(c3ccc(F)cc3)CC2)cc1 -7.83%
Cc1nc(Nc2ccccc2C)c2cnn(C)c2n1 2.43%
COc1ccc(NC(=O)/C(N=Nc2cccc(S(=O)(=O)Nc3ccc(SC(F)F)cc3)c2)=C(\C)O)cc1 -4.11%
O=C1CC[C@@H]2CC3(C[C@@H]4CCN1[C@H]24)Nc1cc([N+](=O)[O-])ccc1NC3=NC1CCCCC1 (some centres not stated) -5.47%
N#CC1=C(N)Oc2cc(N)ccc2C1c1ccccc1 (configuration not stated) 4.31%
CN(CCc1ccccc1)C(=O)c1cccc(NC(=O)Cc2cccc(NC(=O)C3CCCN(C(=O)C4CCC4)C3)c2)c1 (configuration not stated) -4.22%
COc1ccc(Nc2ccc3ccccc3c2)cc1 2.88%
COC1=NC2=NCCN2C(OC)=N1 -0.648%
